Compound activity (PubChem BioAssay)
Most compounds without a hit are left out; they make up all but 21% or so of the library.
NS1 function inh: blocks influenza NS1 protein function; Potency, µM (titrated, usually from 46.1 µM), inactives show at the highest dose activity, positive = more growth; 270,000 tested, 0.4% active; AID 2326; calls by dose curve; note: potency is the fitted concentration of half-maximal effect; actives are rising curves; nearly all actives have a fitted effect of over 50% in size
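Read-out: OD600 growth recovery of NS1-expressing budding yeast. Cells grown overnight at 30C in -URA glucose medium, washed, resuspended and diluted 1:100 in 2% galactose assay medium, pH 6.0. Same strain lacking NS1 served as positive control.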
Pf growth 96h: inhibits malaria parasite growth, 96 h | 320,000 tested, 6.9% active | P. falciparum luciferase reporter growth, 96 h | AID 504834 | Potency, µM (series often up to 28.7 µM), for inactives: top-dose activity change, negative = inhibition, usual class: inhibitors; note: potency is the fitted concentration of half-maximal effect; % is set by controls: 0 for no effect and ±100 for the full control effect
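Readout is luminescence from an integrated firefly luciferase in P. falciparum. Red cells, 2% hematocrit and 0.05% parasitemia final, were cultured with compound through two parasite generations (96 hours) at 37 C, 5% CO2.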
CHX counter: counter-screen hit for Shiga toxin inhibitors, cycloheximide; 300,000 tested, 12% active; cell reporter, cycloheximide protein synthesis inhibition counterscreen; AID 2314; max response, %; in the data active = max response mostly above about 13%, no sharp cut-off; inactive = mostly below about 14%; note: read at 38.3 µM for the half of the compounds with a filed dose; 0% is about no effect
Pf growth 48h: inhibits P. falciparum growth in the first generation, 48 h. AID 504832. P. falciparum luciferase growth in erythrocytes, 48 h. Potency, µM (doses to about 28.7 µM), for inactives: at the highest dose activity change, negative = inhibition, actives largely listed as inhibitors. 310,000 tested, 5.9% active; note: potency is the fitted concentration of half-maximal effect; % is set by controls: 0 for no effect and ±100 for the full control effect
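In quantitative HTS format, infected erythrocytes bearing luciferase-reporter parasites were treated for a single generation at 37 C. Luminescence after adding detection reagent served as the growth measure.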
FBPA Giardia inh: blocks Giardia fructose-bisphosphate aldolase activity | A8B2U2 | purified Giardia FBPA | Potency, µM (series often up to 59.6 µM), inactives show at the highest dose activity, negative = inhibition, most hits filed as inhibitors | 290,000 tested, 0.71% active; note: potency is the fitted concentration of half-maximal effect; % is set by controls: 0 for no effect and ±100 for the full control effect; nearly all actives have a fitted effect of over 55% in size
Target sequence (A8B2U2 whole entry, looked up): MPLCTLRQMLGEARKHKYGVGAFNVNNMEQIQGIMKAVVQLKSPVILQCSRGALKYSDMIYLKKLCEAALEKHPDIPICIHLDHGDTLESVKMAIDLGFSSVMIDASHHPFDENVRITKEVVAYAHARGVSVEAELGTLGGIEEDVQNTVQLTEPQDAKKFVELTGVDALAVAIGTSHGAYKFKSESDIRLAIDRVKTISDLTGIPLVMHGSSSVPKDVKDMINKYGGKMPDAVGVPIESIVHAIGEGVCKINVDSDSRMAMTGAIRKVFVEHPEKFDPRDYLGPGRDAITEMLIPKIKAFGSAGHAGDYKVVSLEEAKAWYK
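40 nM FBPA preincubated 10 min at RT with compound (up to 57.5 uM final), then substrate plus GAPDH/TPI/NAD/arsenate coupling and diaphorase/resazurin added. Fluorescence read after 20 min at RT, 525/598 nm.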
Shiga inhibitor: blocks Shiga toxin action in Vero cells; Vero cells, Shiga toxin protein synthesis inhibition reporter; 290,000 tested, 9.2% active; inhibition, % at 38.7 µM; in the data active = inhibition mostly above about 28%, no sharp cut-off; inactive = mostly below about 43%; note: 0% is about no effect
* = called active by the depositor; [ ] = another dose, or the depositor's remark. Unless noted, calls come from the whole dose curve; as a rule, active = well fitted curve in the direction sought with a large enough effect; inconclusive = small, poorly fitted or top-dose-only effect, or another doubt; inactive = no such curve, though single readings can be large; an effect the other way counts as inactive or inconclusive.

What do the screens show for `O=C(CNS(=O)(=O)c1cccs1)N1CCN(c2ccccc2F)CC1`?
NS1 function inh: 0%; Pf growth 96h: inconclusive; CHX counter: 35*; Pf growth 48h: 27%; FBPA Giardia inh: 4%; Shiga inhibitor: 71*

Results for COc1ccc(/C=C/c2nc(C)c(-c3ccccc3)c(=O)[nH]2)cc1OC ?
NS1 function inh: -26%; Pf growth 96h: -99%; CHX counter: -4; Pf growth 48h: inconclusive; FBPA Giardia inh: 5%; Shiga inhibitor: -9

Results for COc1ccc2c(c1)OC/C(=C/c1cccs1)C2=O ?
NS1 function inh: -14%; Pf growth 96h: 2.9µM*; CHX counter: 44*; Pf growth 48h: 281%; FBPA Giardia inh: 6%; Shiga inhibitor: 73*

How did C=C1CCC(O)C2(C)CCC3C(C)C(=O)OC3C12O (stereo not given) do in these assays?
NS1 function inh: 9%; Pf growth 96h: 6%; CHX counter: -3; Pf growth 48h: -23%; FBPA Giardia inh: -3%; Shiga inhibitor: 4

Results for Cc1ccc(CSc2nc3c(c(N(C)C)n2)CCCC3)cc1 ?
NS1 function inh: -55%; Pf growth 96h: inconclusive; CHX counter: 6; Pf growth 48h: 13µM*; FBPA Giardia inh: 3%; Shiga inhibitor: 5

How did CCCNC(=O)C(Cc1ccccc1)NC(=O)c1cccc([N+](=O)[O-])c1 (stereo not given) do in these assays?
Pf growth 96h: inconclusive; Pf growth 48h: 8.3µM*

What do the screens show for `C[C@@H]1C=CCC(=O)OC[C@H](C)C(=O)OC[C@H]2O[C@H]1C=C[C@H]2O`?
FBPA Giardia inh: 2%[12.9 µM]

How did Cc1ccc(S(=O)(=O)N2c3ccccc3OCC2C(C)(C)C)cc1 (stereo not given) do in these assays?
NS1 function inh: -38%; Pf growth 96h: inconclusive; CHX counter: -2; Pf growth 48h: 9.3µM*; FBPA Giardia inh: -4%; Shiga inhibitor: -3

Results for COc1ccc(/C=C/c2ccc3cccc(O)c3n2)c(OC)c1OC ?
NS1 function inh: -77%; Pf growth 96h: -15%; CHX counter: 39*; Pf growth 48h: 3%[0.00184 µM]; FBPA Giardia inh: 6%; Shiga inhibitor: 113*

What do the screens show for `Cc1ccc(NC(=O)N/C=C/c2ccccc2)cc1`?
NS1 function inh: -50%; Pf growth 96h: 70%; CHX counter: 24*; Pf growth 48h: 89%; FBPA Giardia inh: 4%; Shiga inhibitor: 42*

Results for CCCCOCCCNC(=O)C1CCCCC1 ?
NS1 function inh: -1%; Pf growth 96h: 8.3µM*; CHX counter: -7; Pf growth 48h: 4%; FBPA Giardia inh: 3%; Shiga inhibitor: -2

How did O=C(Nc1ccc(C(F)(F)F)cc1)c1csc(-c2ccncc2)n1 do in these assays?
NS1 function inh: -6%; Pf growth 96h: inconclusive; CHX counter: 9; Pf growth 48h: inconclusive; FBPA Giardia inh: -10%; Shiga inhibitor: -16

What do the screens show for `O=c1c2sc(-c3ccccc3)cc2nc2n1CCC2`?
NS1 function inh: -50%; Pf growth 96h: 425%; CHX counter: 24*; Pf growth 48h: 240%; FBPA Giardia inh: 6%; Shiga inhibitor: 26*

What do the screens show for `CCC(=O)c1ccc(OCC(=O)NC2CCCC2)cc1`?
Pf growth 96h: -16%; Pf growth 48h: 27%

What do the screens show for `O=[N+]([O-])c1ccc(-c2cn3nc(-c4ccccc4)c(-c4ccccc4)nc3n2)cc1`?
NS1 function inh: 3%; Pf growth 96h: 21%; CHX counter: -3; Pf growth 48h: 2%; FBPA Giardia inh: 4%; Shiga inhibitor: -11

How did Fc1ccc(N/N=C/c2ccc(N3CCOCC3)cc2)c(F)c1 do in these assays?
NS1 function inh: 0%; Pf growth 96h: 91%; CHX counter: 34*; Pf growth 48h: 73%; FBPA Giardia inh: -6%; Shiga inhibitor: 75*

What do the screens show for `COCc1cccc(C2=CC(=O)C[C@H](c3ccc(OC)cc3)C2)c1`?
Pf growth 96h: 29%; Pf growth 48h: -2%

Results for Cc1cccc(C(=O)N2CCCC(CCC(=O)N3CCN(c4ccccn4)CC3)C2)c1C (stereo not given) ?
NS1 function inh: -19%; Pf growth 96h: 6%; CHX counter: -1; Pf growth 48h: inconclusive; Shiga inhibitor: 2

How did CCc1ccc(OCc2nnc(SCC(=O)NC3CCCCC3)o2)cc1 do in these assays?
NS1 function inh: 1%; Pf growth 96h: -22%; CHX counter: 20; Pf growth 48h: 42%; FBPA Giardia inh: -8%; Shiga inhibitor: 47*

What do the screens show for `COc1ccc(C[C@H](N)C(=O)N[C@H]2[C@@H](O)[C@H](n3cnc4c(N(C)C)ncnc43)O[C@@H]2CO)cc1`?
Pf growth 96h: 0.17µM*; Pf growth 48h: 0.1µM*

What do the screens show for `CCCOc1ccc(C(=O)NCC(c2cccs2)N(C)C)cc1` (stereo not given)?
NS1 function inh: -6%; Pf growth 96h: -13%; CHX counter: 20*; Pf growth 48h: 30%; FBPA Giardia inh: 1%; Shiga inhibitor: 57

How did O=C(O)c1ccccc1OCc1nc2ccccc2s1 do in these assays?
NS1 function inh: 3%; Pf growth 96h: 274%; CHX counter: 65*; Pf growth 48h: 196%; FBPA Giardia inh: -6%; Shiga inhibitor: 110*

How did CCCN1C(=O)c2ccc(C(=O)Nc3cc(C)on3)cc2C1=O do in these assays?
NS1 function inh: -4%; Pf growth 96h: 156%; CHX counter: 5; Pf growth 48h: 13%; FBPA Giardia inh: 12%; Shiga inhibitor: 6

Results for Cc1ccnc(NC(=O)C2CCCN(c3ncnc4c3nc3n4CCCCC3)C2)c1 (stereo not given) ?
NS1 function inh: 9%; Pf growth 96h: 10µM*; CHX counter: 9; Pf growth 48h: -3%; FBPA Giardia inh: 4%; Shiga inhibitor: -10

Results for O=C(COC(=O)CNC(=O)C1CCCCC1)Nc1ccc2ccccc2c1 ?
NS1 function inh: -58%; Pf growth 96h: 32%; CHX counter: 16; FBPA Giardia inh: 1%; Shiga inhibitor: 17

How did COc1ccccc1NC(=O)CC1SC(=N)N(c2ccccc2)C1=O (stereo not given) do in these assays?
NS1 function inh: 7%; Pf growth 96h: 7%; CHX counter: -5; Pf growth 48h: inconclusive; FBPA Giardia inh: 1%; Shiga inhibitor: -4

What do the screens show for `CCOC(=O)c1ccc(NC(=O)CSc2nccn2C)cc1`?
NS1 function inh: -13%; Pf growth 96h: 10%; CHX counter: 39*; Pf growth 48h: 13%; FBPA Giardia inh: -4%; Shiga inhibitor: 61

Results for COc1cccc(/C=N/NC(=O)c2ccc(-c3ccccc3)cc2)c1O ?
NS1 function inh: 12%; Pf growth 96h: 7.4µM*; CHX counter: 4; FBPA Giardia inh: 5%; Shiga inhibitor: 2

Results for CCOc1ccc(N2C(=O)CC(Sc3nnnn3-c3ccccc3)C2=O)cc1 (stereo not given) ?
Pf growth 96h: 0%; CHX counter: 18*; Pf growth 48h: -2%; FBPA Giardia inh: 6%; Shiga inhibitor: 21

Results for Nc1ccc(C(=O)N/N=C2\CCCc3c2[nH]c2ccccc32)cc1 ?
NS1 function inh: 11%; Pf growth 96h: inconclusive; CHX counter: 25*; Pf growth 48h: inconclusive; FBPA Giardia inh: 1%; Shiga inhibitor: 26
